# Results taken from the supplement of paper PMC6607015.
# Structures can show the parent of a compound that is named as a salt.
# What was measured:
# Conditions in all cases: compound concentration in added solution (µM; 5 µl added to 20 µl cells): 10; 18 h
# A431 [1] = experiment: LBPA endosome anti-LBPA integrated intensity (sum per cell), Z-score; higher = more LBPA staining
# Summary of the method: (§1)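 Each value is a Z-score normalised in AcuityXpress from per-cell integrated LBPA or filipin intensity, taken over the whole cell or within LBPA endosomes. Duplicate 384-well imaging plates held 5 µl of 10 µM compound solution, onto which 3,500 HeLa MZ or A431 cells in 20 µl were seeded per well. After 18 h the cells were fixed in 4% PFA, stained with 6C4 anti-LBPA antibody, filipin, propidium iodide and CellTracker green, imaged four times per well at 20× and segmented in MetaXpress.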
# HeLa MZ [2] = experiment: as above
# Summary of the method: as §1
# A431 [3] = experiment: whole-cell filipin (free cholesterol) integrated intensity, Z-score; higher = more cholesterol staining
# Summary of the method: as §1
# HeLa MZ [4] = experiment: as above
# Summary of the method: as §1
# A431 [5] = experiment: filipin (cholesterol) integrated intensity within LBPA endosomes, Z-score; higher = more cholesterol in LBPA endosomes
# Summary of the method: as §1
# HeLa MZ [6] = experiment: as above
# Summary of the method: as §1
structure (smiles),measurement,setting,value
CC(C)(Oc1ccc(CCNC(=O)c2ccc(Cl)cc2)cc1)C(=O)O [Bezafibrate],LBPA endosome anti-LBPA integrated intensity (z-score),A431 [1],-0.429
same,LBPA endosome anti-LBPA integrated intensity (z-score),HeLa MZ [2],-0.597
same,whole-cell filipin (z-score),A431 [3],-0.437
same,whole-cell filipin (z-score),HeLa MZ [4],-0.728
same,filipin (z-score),A431 [5],-0.456
same,filipin (z-score),HeLa MZ [6],-0.612
CC(=O)[C@H]1CC[C@H]2[C@@H]3CCC4=CC(=O)CC[C@]4(C)[C@H]3CC[C@]12C [Progesterone],LBPA endosome anti-LBPA integrated intensity (z-score),A431 [1],2.4
same,LBPA endosome anti-LBPA integrated intensity (z-score),HeLa MZ [2],0.628
same,whole-cell filipin (z-score),A431 [3],1.62
same,whole-cell filipin (z-score),HeLa MZ [4],0.873
same,filipin (z-score),A431 [5],2.26
same,filipin (z-score),HeLa MZ [6],0.759
CN(C)CCN(Cc1ccccc1)c1ccccn1 [Tripelennamine hydrochloride],LBPA endosome anti-LBPA integrated intensity (z-score),A431 [1],-0.213
same,LBPA endosome anti-LBPA integrated intensity (z-score),HeLa MZ [2],1.28
same,whole-cell filipin (z-score),A431 [3],0.0432
same,whole-cell filipin (z-score),HeLa MZ [4],0.362
same,filipin (z-score),A431 [5],-0.29
same,filipin (z-score),HeLa MZ [6],0.335
CCOc1ccc(Cc2nccc3cc(OCC)c(OCC)cc23)cc1OCC [Ethaverine hydrochloride],LBPA endosome anti-LBPA integrated intensity (z-score),A431 [1],0.203
same,LBPA endosome anti-LBPA integrated intensity (z-score),HeLa MZ [2],2.53
same,whole-cell filipin (z-score),A431 [3],0.476
same,whole-cell filipin (z-score),HeLa MZ [4],0.57
same,filipin (z-score),A431 [5],-0.238
same,filipin (z-score),HeLa MZ [6],0.366
COc1ncnc(NS(=O)(=O)c2ccc(N)cc2)c1OC [Sulfadoxine],LBPA endosome anti-LBPA integrated intensity (z-score),A431 [1],-0.426
same,LBPA endosome anti-LBPA integrated intensity (z-score),HeLa MZ [2],-0.662
same,whole-cell filipin (z-score),A431 [3],0.0314
same,whole-cell filipin (z-score),HeLa MZ [4],-0.436
same,filipin (z-score),A431 [5],-0.379
same,filipin (z-score),HeLa MZ [6],-0.505
CCCCN(CCCC)CCC(O)c1cc2c(Cl)cc(Cl)cc2c2cc(C(F)(F)F)ccc12 (centres undefined) [Halofantrine hydrochloride],LBPA endosome anti-LBPA integrated intensity (z-score),A431 [1],1.7
same,LBPA endosome anti-LBPA integrated intensity (z-score),HeLa MZ [2],-0.119
same,whole-cell filipin (z-score),A431 [3],1.07
same,whole-cell filipin (z-score),HeLa MZ [4],-0.0402
same,filipin (z-score),A431 [5],1.04
same,filipin (z-score),HeLa MZ [6],0.413
O=C(O)c1cc(=O)c2c(OCC(O)COc3cccc4oc(C(=O)O)cc(=O)c34)cccc2o1 [Cromolyn disodium salt],LBPA endosome anti-LBPA integrated intensity (z-score),A431 [1],-0.474
same,LBPA endosome anti-LBPA integrated intensity (z-score),HeLa MZ [2],-0.0857
same,whole-cell filipin (z-score),A431 [3],-0.438
same,whole-cell filipin (z-score),HeLa MZ [4],-0.156
same,filipin (z-score),A431 [5],-0.425
same,filipin (z-score),HeLa MZ [6],-0.474
CCn1cc(C(=O)O)c(=O)c2cc(F)c(N3CCNCC3)nc21 [Enoxacin],LBPA endosome anti-LBPA integrated intensity (z-score),A431 [1],-0.309
same,LBPA endosome anti-LBPA integrated intensity (z-score),HeLa MZ [2],-0.0536
same,whole-cell filipin (z-score),A431 [3],0.119
same,whole-cell filipin (z-score),HeLa MZ [4],0.315
same,filipin (z-score),A431 [5],-0.364
same,filipin (z-score),HeLa MZ [6],-0.345
COc1ccccc1O [Guaiacol],LBPA endosome anti-LBPA integrated intensity (z-score),A431 [1],-0.278
same,LBPA endosome anti-LBPA integrated intensity (z-score),HeLa MZ [2],0.0632
same,whole-cell filipin (z-score),A431 [3],0.299
same,whole-cell filipin (z-score),HeLa MZ [4],-0.2
same,filipin (z-score),A431 [5],-0.335
same,filipin (z-score),HeLa MZ [6],-0.255
CC(C(=O)O)c1ccc2c(c1)Cc1cccnc1O2 (centres undefined) [Pranoprofen],LBPA endosome anti-LBPA integrated intensity (z-score),A431 [1],-0.52
same,LBPA endosome anti-LBPA integrated intensity (z-score),HeLa MZ [2],-0.228
same,whole-cell filipin (z-score),A431 [3],-0.251
same,whole-cell filipin (z-score),HeLa MZ [4],-0.607
same,filipin (z-score),A431 [5],-0.527
same,filipin (z-score),HeLa MZ [6],-0.553
O=C(N/N=C/c1ccc([N+](=O)[O-])o1)c1ccc(O)cc1 [Nifuroxazide],LBPA endosome anti-LBPA integrated intensity (z-score),A431 [1],-0.723
same,LBPA endosome anti-LBPA integrated intensity (z-score),HeLa MZ [2],-1.67
same,whole-cell filipin (z-score),A431 [3],-0.848
same,whole-cell filipin (z-score),HeLa MZ [4],-0.476
same,filipin (z-score),A431 [5],-0.646
same,filipin (z-score),HeLa MZ [6],-0.646
O=c1oc2ccccc2c(O)c1Cc1c(O)c2ccccc2oc1=O [Dicumarol],LBPA endosome anti-LBPA integrated intensity (z-score),A431 [1],-0.455
same,LBPA endosome anti-LBPA integrated intensity (z-score),HeLa MZ [2],-0.834
same,whole-cell filipin (z-score),A431 [3],-0.37
same,whole-cell filipin (z-score),HeLa MZ [4],-0.48
same,filipin (z-score),A431 [5],-0.64
same,filipin (z-score),HeLa MZ [6],-0.672
O=C1CCC(N2C(=O)c3ccccc3C2=O)C(=O)N1 (centres undefined) [Thalidomide],LBPA endosome anti-LBPA integrated intensity (z-score),A431 [1],-0.476
same,LBPA endosome anti-LBPA integrated intensity (z-score),HeLa MZ [2],-0.403
same,whole-cell filipin (z-score),A431 [3],-0.887
same,whole-cell filipin (z-score),HeLa MZ [4],-1.09
same,filipin (z-score),A431 [5],-0.544
same,filipin (z-score),HeLa MZ [6],-0.68
CC1Cc2ccccc2N1NC(=O)c1ccc(Cl)c(S(N)(=O)=O)c1 (centres undefined) [Indapamide],LBPA endosome anti-LBPA integrated intensity (z-score),A431 [1],-0.302
same,LBPA endosome anti-LBPA integrated intensity (z-score),HeLa MZ [2],0.5
same,whole-cell filipin (z-score),A431 [3],-0.729
same,whole-cell filipin (z-score),HeLa MZ [4],-0.419
same,filipin (z-score),A431 [5],-0.453
same,filipin (z-score),HeLa MZ [6],-0.438
CCN(CC)CCNC(=O)c1ccc(N)cc1 [Procainamide hydrochloride],LBPA endosome anti-LBPA integrated intensity (z-score),A431 [1],-0.492
same,LBPA endosome anti-LBPA integrated intensity (z-score),HeLa MZ [2],0.0584
same,whole-cell filipin (z-score),A431 [3],-0.628
same,whole-cell filipin (z-score),HeLa MZ [4],0.713
same,filipin (z-score),A431 [5],-0.428
same,filipin (z-score),HeLa MZ [6],-0.159
NC(=O)N1c2ccccc2C=Cc2ccccc21 [Carbamazepine],LBPA endosome anti-LBPA integrated intensity (z-score),A431 [1],-0.439
same,LBPA endosome anti-LBPA integrated intensity (z-score),HeLa MZ [2],-0.106
same,whole-cell filipin (z-score),A431 [3],-0.553
same,whole-cell filipin (z-score),HeLa MZ [4],-0.708
same,filipin (z-score),A431 [5],-0.587
same,filipin (z-score),HeLa MZ [6],-0.687
CNc1ncnc2c1ncn2[C@@H]1O[C@H](CO)[C@@H](O)[C@H]1O [N6-methyladenosine],LBPA endosome anti-LBPA integrated intensity (z-score),A431 [1],-0.364
same,LBPA endosome anti-LBPA integrated intensity (z-score),HeLa MZ [2],0.218
same,whole-cell filipin (z-score),A431 [3],-0.443
same,whole-cell filipin (z-score),HeLa MZ [4],0.122
same,filipin (z-score),A431 [5],-0.45
same,filipin (z-score),HeLa MZ [6],-0.43
Clc1ccc2c(c1)CCc1cccnc1C2=C1CCNCC1 [Desloratadine],LBPA endosome anti-LBPA integrated intensity (z-score),A431 [1],3.93
same,LBPA endosome anti-LBPA integrated intensity (z-score),HeLa MZ [2],2.5
same,whole-cell filipin (z-score),A431 [3],1.63
same,whole-cell filipin (z-score),HeLa MZ [4],0.223
same,filipin (z-score),A431 [5],2.69
same,filipin (z-score),HeLa MZ [6],2.81
Nc1ccc(S(=O)(=O)Nc2ncccn2)cc1 [Sulfadiazine],LBPA endosome anti-LBPA integrated intensity (z-score),A431 [1],-0.494
same,LBPA endosome anti-LBPA integrated intensity (z-score),HeLa MZ [2],-0.985
same,whole-cell filipin (z-score),A431 [3],-0.718
same,whole-cell filipin (z-score),HeLa MZ [4],-0.987
same,filipin (z-score),A431 [5],-0.481
same,filipin (z-score),HeLa MZ [6],-0.62
C[C@H](CCC(=O)O)[C@H]1CC[C@H]2[C@@H]3[C@H](O)C[C@@H]4C[C@H](O)CC[C@]4(C)[C@H]3CC[C@]12C [Chenodiol],LBPA endosome anti-LBPA integrated intensity (z-score),A431 [1],-0.496
same,LBPA endosome anti-LBPA integrated intensity (z-score),HeLa MZ [2],-1.46
same,whole-cell filipin (z-score),A431 [3],-0.897
same,whole-cell filipin (z-score),HeLa MZ [4],-0.999
same,filipin (z-score),A431 [5],-0.575
same,filipin (z-score),HeLa MZ [6],-0.773
CC(N/C(=N\C#N)Nc1ccncc1)C(C)(C)C (centres undefined) [Pinacidil],LBPA endosome anti-LBPA integrated intensity (z-score),A431 [1],-0.477
same,LBPA endosome anti-LBPA integrated intensity (z-score),HeLa MZ [2],-0.897
same,whole-cell filipin (z-score),A431 [3],-0.717
same,whole-cell filipin (z-score),HeLa MZ [4],-0.503
same,filipin (z-score),A431 [5],-0.45
same,filipin (z-score),HeLa MZ [6],-0.559
O=C(O)[C@H]1/C(=C/CO)O[C@@H]2CC(=O)N21 [Potassium clavulanate],LBPA endosome anti-LBPA integrated intensity (z-score),A431 [1],-0.48
same,LBPA endosome anti-LBPA integrated intensity (z-score),HeLa MZ [2],-0.536
same,whole-cell filipin (z-score),A431 [3],0.227
same,whole-cell filipin (z-score),HeLa MZ [4],-0.0014
same,filipin (z-score),A431 [5],-0.358
same,filipin (z-score),HeLa MZ [6],-0.433
CN1Cc2c(N)cccc2C(c2ccccc2)C1 (centres undefined) [Nomifensine maleate],LBPA endosome anti-LBPA integrated intensity (z-score),A431 [1],-0.419
same,LBPA endosome anti-LBPA integrated intensity (z-score),HeLa MZ [2],0.114
same,whole-cell filipin (z-score),A431 [3],-0.627
same,whole-cell filipin (z-score),HeLa MZ [4],-0.396
same,filipin (z-score),A431 [5],-0.47
same,filipin (z-score),HeLa MZ [6],-0.516
CCc1nc(N)nc(N)c1-c1ccc(Cl)cc1 [Pyrimethamine],LBPA endosome anti-LBPA integrated intensity (z-score),A431 [1],0.585
same,LBPA endosome anti-LBPA integrated intensity (z-score),HeLa MZ [2],0.917
same,whole-cell filipin (z-score),A431 [3],0.585
same,whole-cell filipin (z-score),HeLa MZ [4],-0.093
same,filipin (z-score),A431 [5],-0.133
same,filipin (z-score),HeLa MZ [6],-0.422
